From PubChem BioAssay AID623888 (Vanderbilt Specialized Chemistry Center, 2012)

Molecular target: Metabotropic glutamate receptor 3 (Rattus norvegicus) (UniProt P31422)
Experiment: PubChem AID 623888
Conditions: HEK/GIRK rat mGlu3, thallium flux fluorescence, Schild, at 3 µM; % glutamate max: glutamate max response with compound, stronger effect = lower value; glutamate EC50 fold shift: stronger effect = higher value

Chain of Metabotropic glutamate receptor 3 (Rattus norvegicus) (P31422 whole entry, looked up): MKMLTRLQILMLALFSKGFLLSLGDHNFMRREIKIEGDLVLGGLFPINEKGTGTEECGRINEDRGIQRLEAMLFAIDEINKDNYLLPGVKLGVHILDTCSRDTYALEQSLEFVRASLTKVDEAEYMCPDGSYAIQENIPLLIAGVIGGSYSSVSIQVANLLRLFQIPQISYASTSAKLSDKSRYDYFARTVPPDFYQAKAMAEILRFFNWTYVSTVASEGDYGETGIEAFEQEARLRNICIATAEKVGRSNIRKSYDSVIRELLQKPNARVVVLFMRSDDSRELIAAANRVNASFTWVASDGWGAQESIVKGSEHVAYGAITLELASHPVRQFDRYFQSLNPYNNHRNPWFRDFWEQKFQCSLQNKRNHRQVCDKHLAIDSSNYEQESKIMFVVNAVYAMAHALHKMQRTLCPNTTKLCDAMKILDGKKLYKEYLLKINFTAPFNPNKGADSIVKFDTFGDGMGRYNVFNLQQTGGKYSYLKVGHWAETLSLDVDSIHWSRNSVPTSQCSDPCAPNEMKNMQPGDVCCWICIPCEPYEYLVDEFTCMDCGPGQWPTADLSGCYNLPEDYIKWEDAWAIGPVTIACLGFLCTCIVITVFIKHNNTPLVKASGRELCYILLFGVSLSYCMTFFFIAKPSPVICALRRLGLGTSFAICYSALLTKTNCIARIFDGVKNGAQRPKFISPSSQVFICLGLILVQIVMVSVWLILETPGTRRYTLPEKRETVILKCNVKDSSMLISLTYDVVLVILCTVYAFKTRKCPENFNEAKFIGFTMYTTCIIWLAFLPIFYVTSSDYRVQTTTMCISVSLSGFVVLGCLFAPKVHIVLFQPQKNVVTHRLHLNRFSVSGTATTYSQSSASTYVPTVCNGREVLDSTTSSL

Q: How did the % glutamate max turn out when `COc1ccc(C#Cc2ccc(C(=O)N3CCC[C@@H](CO)C3)cc2)cc1` was run?
A: 88.9%

Q: And the glutamate EC50 fold shift?
A: 1.48
